{"source": "ChEMBL document CHEMBL3988442", "about": "“University of Dundee, Small-Polar-MMV Screening Library” (2021)", "note": "Hit rate of the full screen: of about 48,000 compounds, about 13,000 (27%) showed an effect of 50% or more. The list shows a part of the results."}
{"system": "Wolbachia pipientis", "experiment": "Anti-Wolbachia Cell-Based Screen", "format": "functional", "parameters": "scale not given: in the data most compounds retested in dose-response had high values", "details": "5 µM", "units": {"Percent Effect": "%"}}
{"smiles": "O=C1NCC(C(=O)N(Cc2cccc(Br)c2)C2CC2)N1", "note": "(stereo unspecified)", "Percent Effect": 3.322}
{"smiles": "CC(CS(C)(=O)=O)N(C(=O)Nc1cc(F)ccc1Cl)C1CC1", "note": "(stereo unspecified)", "Percent Effect": 14.25}
{"smiles": "Cc1noc(C)c1CN1C(=O)[C@H]2CC[C@@H]1CN(Cc1ccc(Cl)cc1)C2", "Percent Effect": -8.21}
{"smiles": "COCCN1CCC2(CC1)CC(NCc1cncn1C)c1ccccc12.O=C(O)C(F)(F)F.O=C(O)C(F)(F)F", "note": "(stereo unspecified)", "Percent Effect": -4.638}
{"smiles": "CS(=O)(=O)NC[C@H]1OC[C@@H]2CCN(C(=O)c3cccnc3)C[C@@H]21", "Percent Effect": -2.955}
{"smiles": "O=C(NCCC(O)c1cccs1)c1ccc(Br)o1", "note": "(stereo unspecified)", "Percent Effect": -2.242}
{"smiles": "CCc1cnc(CNc2ccc(C(=O)NCc3ccco3)cc2C)o1", "Percent Effect": 4.048}
{"smiles": "COc1ccc(CC(=O)N2CCCCC2Cn2cccn2)cc1", "note": "(stereo unspecified)", "Percent Effect": 136.1}
{"smiles": "CN(C)C(=O)N1C[C@@H](C(=O)NCc2ccco2)C[C@H]2OCC[C@H]21", "Percent Effect": 111.8}
{"smiles": "Cl.c1nc(CCC2CCCN2)cc(N2CCCCCC2)n1", "note": "(stereo unspecified)", "Percent Effect": 105.3}
{"smiles": "Cc1ccc(NC2CCCN(CCCc3ccccc3)C2)nn1", "note": "(stereo unspecified)", "Percent Effect": 90.19}
{"smiles": "CN(Cc1cnn(C)c1)C(=O)NCc1nnc2n1CCC2", "Percent Effect": -11.71}
{"smiles": "COCC1COCCC12CCN(CCc1ccccc1)CC2.O=C(O)C(F)(F)F", "note": "(stereo unspecified)", "Percent Effect": 7.834}
{"smiles": "Cc1ccc2oc(C(=O)N3CCCC(c4noc(C)n4)C3)cc2n1", "note": "(stereo unspecified)", "Percent Effect": -6.015}
{"smiles": "COCCc1noc(-c2cn(Cc3ccc(OC)cc3)nn2)n1", "Percent Effect": 3.926}
{"smiles": "O=C1CCCN1Cc1ncn2c1CN(C(=O)C1CC=CC1)CCC2", "Percent Effect": 99.96}
{"smiles": "O=C1N[C@@H]2CCN(C(=O)c3ccccc3)[C@@H]2C(=O)N1c1ccc(F)cc1", "Percent Effect": 9.769}
{"smiles": "COc1ccc2c(c1)CCN(CCC(=O)NC1CCCCC1)CC2", "Percent Effect": -10.31}
{"smiles": "CN1CCN(C(=O)c2ccccc2)CC(Cc2cc(N(C)C)ncn2)C1", "note": "(stereo unspecified)", "Percent Effect": 80.45}
{"smiles": "Cc1nc2n(n1)CC(NCc1cc(Cl)c3c(c1)OCCCO3)CC2", "note": "(stereo unspecified)", "Percent Effect": 2.469}
{"smiles": "O=C(NCc1ccccc1)[C@H]1C[C@@H]2CN(S(=O)(=O)C3CC3)C[C@H]1O2", "Percent Effect": 0.5177}
{"smiles": "Cn1ncnc1-c1ccnc(NCc2ccccn2)n1", "Percent Effect": -1.94}
{"smiles": "Cc1cc(CC(C)Nc2nc(-c3cccnc3)nc3c2CNC3)[nH]n1", "note": "(stereo unspecified)", "Percent Effect": -2.115}
{"smiles": "CC(=O)NCCC(=O)NCC1(c2c(F)cccc2F)CCCC1", "Percent Effect": 8.916}
{"smiles": "Cc1ccc(C(=O)N2CCCC2c2nnc3n2CCCCC3)o1", "note": "(stereo unspecified)", "Percent Effect": -4.034}
{"smiles": "O=C1N(Cc2cccc(F)c2F)CCCC1(O)CNC1CCCC1", "note": "(stereo unspecified)", "Percent Effect": 4.204}
{"smiles": "CC(C)(CO)CCCNC(=O)N1CCc2c(F)ccc(F)c2C1", "Percent Effect": 36.67}
{"smiles": "CC(C)(C)c1cc(NC(=O)C2CCCO2)n(-c2ccccn2)n1", "note": "(stereo unspecified)", "Percent Effect": -31.1}
{"smiles": "O=C(CN1C(=O)CCC1=O)NCCc1nc(C2CC2)cc(C(F)(F)F)n1", "Percent Effect": 102.8}
{"smiles": "Cc1cc(C)cc(C(=O)Nc2ccc(CC3CC(=O)NC3=O)cc2)c1", "note": "(stereo unspecified)", "Percent Effect": -7.063}
{"smiles": "Cc1cc(-c2cnc(N3CCOCC3)nc2-c2ccc(C)s2)on1", "Percent Effect": 90.53}
{"smiles": "NC(=O)C1(c2cnccn2)CCCN1Cc1ccccn1", "note": "(stereo unspecified)", "Percent Effect": 123}
{"smiles": "Cc1ccc2nc(C(=O)N3CC(c4cccnc4)C3)cn2c1", "Percent Effect": 95.05}
{"smiles": "CC(C)N1CCC(CC(=O)N2CCN(Cc3nccn3C)CC2)CC1", "Percent Effect": 103.8}
{"smiles": "CCn1cc(NC(=O)Nc2ccc3c(c2)OCCO3)cn1", "Percent Effect": 131.1}
{"smiles": "Cc1ccc(S(N)(=O)=O)cc1C(=O)NCC1Cc2ccccc2O1", "note": "(stereo unspecified)", "Percent Effect": 20.46}
{"smiles": "OCC1(O)CCCN(Cc2noc(-c3ccccc3)n2)CC1", "note": "(stereo unspecified)", "Percent Effect": 104.1}
{"smiles": "CN(Cc1ccsc1)C(=O)c1ccc(C2CCCO2)s1", "note": "(stereo unspecified)", "Percent Effect": -3.526}
{"smiles": "CCCC(CNc1cc(C(C)C)nc2ccnn12)N(C)C", "note": "(stereo unspecified)", "Percent Effect": -7.916}
{"smiles": "O=C1CCc2cc(NC(=O)N3CCCN(Cc4cccs4)CC3)ccc21", "Percent Effect": 4.237}
{"smiles": "CC(NC(N)=O)C(=O)N(C)CCCc1cc(-c2ccccc2)no1", "note": "(stereo unspecified)", "Percent Effect": -0.2623}
{"smiles": "CCC(=O)N1CCC2(CCC(N3CCCC3)c3ccccc32)CC1.O=C(O)C(F)(F)F", "note": "(stereo unspecified)", "Percent Effect": 3.41}
{"smiles": "O=C(CNC(=O)C1CCCC1)NCC(O)c1ccc2ccccc2c1", "note": "(stereo unspecified)", "Percent Effect": -9.214}
{"smiles": "Cc1ccc(NC(=O)CCc2ccco2)cc1N1CCOC1=O", "Percent Effect": -14.01}
{"smiles": "O=C(O)C1(Cc2cc(-c3ccc(F)cc3F)no2)CCOCC1", "Percent Effect": -11.85}
{"smiles": "O=C(CCc1ccc(O)cc1)N1CCC(Cc2ccc(CO)cc2)C1", "note": "(stereo unspecified)", "Percent Effect": -11.56}
{"smiles": "CCn1cnnc1C1CCN(C(=O)c2ccccc2OC)CC1", "Percent Effect": -6.439}
{"smiles": "O=C(c1cc(-c2cn[nH]c2)nc2cc(F)ccc12)N1CCS(=O)(=O)CC1", "Percent Effect": -15.17}
{"smiles": "CN1CCCc2sc(C(=O)NC3CC3)nc21", "Percent Effect": -6.027}
{"smiles": "CCOc1ccc(N(CCC#N)C(=O)c2ccnc(SC)c2)cc1", "Percent Effect": 9.969}
{"smiles": "Cc1nc[nH]c1CNC1CC(=O)N(CCc2cccc(Cl)c2)C1", "note": "(stereo unspecified)", "Percent Effect": 94.18}
{"smiles": "COCc1cc(N(C)Cc2cc(C(C)(C)C)n[nH]2)ncn1", "Percent Effect": -4.66}
{"smiles": "Cc1cncc(C2CCCN(C(=O)c3scnc3C)C2)n1", "note": "(stereo unspecified)", "Percent Effect": -6.162}
{"smiles": "CC(C)Cc1nc(CN2CCC3(CCCO3)CCC2=O)no1", "note": "(stereo unspecified)", "Percent Effect": -10.71}
{"smiles": "CC(C)(C)c1coc([C@@H]2COCCN2Cc2c[nH]cn2)n1", "Percent Effect": -1.373}
{"smiles": "CCCC(=O)N1CCC(c2cc3cccnc3c(O)n2)CC1", "Percent Effect": 125.1}
